The list is not random: actives were taken first. Their share in the collection is about 14%.
Marburg entry inh: qHTS for inhibitors of binding or entry into cells for Marburg Virus; Marburg virus pseudotyped entry inhibition, cell reporter; hit rate 1.8% among 300,000; Potency, µM (titrated, usually from 37.8 µM), without a hit: at the top dose activity change, negative = inhibition, actives largely listed as inhibitors; calls by dose curve; tested in HEK293 cells; also: potency is read from the fitted curve at half-maximal effect
HCMV inh: qHTS Assay for inhibitors of the human cytomegalovirus (HCMV) | AID 1259415, 2018 | hit rate 4.5% among 410,000 | activity change, negative = inhibition, % at 57.5 µM | HFF cells, HCMV-luciferase reporter, 72 h; active compounds read low; in the data active = activity change below about -60%; inconclusive = no clear call, values can overlap the other calls; inactive = above about -39%
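Two-dose cell screen: HFF monolayers treated with compounds and infected with luciferase-expressing HCMV at 1 PFU/cell, 72 h at 37C, then lysed for luciferase measurement.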
HCV inh: qHTS Assay for Inhibitors of Hepatitis C Virus (HCV); Huh7.5.1 HCVcc-Cre infection, luciferase reporter, 44 h; Potency, µM (highest dose often 41.8 µM), inactives show at the highest dose activity change, negative = inhibition, hits mostly inhibitors; hit rate 3.4% among 340,000; AID 651820, 2012; also: potency is read from the fitted curve at half-maximal effect
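HCVcc-Cre virus at an moi near 0.5 was added right after compound to cells cultured 4 h from seeding (1,000 cells/well). Luciferase activity was determined 44 h later, 15 min after substrate addition at RT.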
Pf growth 48h: Primary qHTS for delayed death inhibitors of the malarial parasite plastid, 48 hour incubation | Potency, µM (doses to about 28.7 µM), without a hit: at the top dose activity change, negative = inhibition, actives largely listed as inhibitors | hit rate 5.9% among 310,000 | P. falciparum luciferase growth in erythrocytes, 48 h; also: potency is read from the fitted curve at half-maximal effect
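Erythrocytes infected with P. falciparum carrying an integrated firefly luciferase reporter (2% hematocrit, 0.1% parasitemia final) were exposed to compounds in RPMI 1640 with 0.5% Albumax at 37 C, 5% CO2. Growth inhibition was scored as reduced luminescence.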
LASV entry inh: qHTS for Inhibitors of binding or entry into cells for Lassa Virus. Lassa virus pseudotype entry inhibition, cell reporter. Potency, µM (doses to about 37.9 µM), without a hit: at the top dose activity change, negative = inhibition, actives largely listed as inhibitors. hit rate 1.2% among 300,000; calls by dose curve; tested in HEK293 cells; also: potency is read from the fitted curve at half-maximal effect; nearly all actives have a fitted effect of over 50% in size
Pf growth 96h: Primary qHTS for delayed death inhibitors of the malarial parasite plastid, 96 hour incubation. P. falciparum luciferase reporter growth, 96 h. Potency, µM (titrated, usually from 28.7 µM), without a hit: top-dose activity change, negative = inhibition, hits mostly inhibitors. hit rate 6.9% among 320,000. AID 504834, 2011; also: potency is read from the fitted curve at half-maximal effect
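Plates of compound plus infected erythrocytes (2% hematocrit, 0.05% parasitemia final) incubate 96 hours, 37 C, 5% CO2. Detection reagent added; reduced luminescence from the parasites' luciferase reporter flags inhibition.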
Numbers without * were called inactive; ? = inconclusive; nt = no result given; [ ] = dose if it differs, or a comment. Unless noted, calls follow the shape of the dose curve; as a rule, active = well fitted inhibition curve with a large enough effect; inconclusive = small, poorly fitted or top-dose-only effect, or another doubt; inactive = no such curve, though single readings can be large or run the other way. % is scaled to controls: 0 for no effect and ±100 for the full control effect.

SMILES	Marburg entry inh	HCMV inh	HCV inh	Pf growth 48h	LASV entry inh	Pf growth 96h
Cc1ccccc1CCNC(=O)c1ccc2c(c1)c(C)c(C)n2Cc1ccccc1	nt	0	nt	nt	-11%[46.1 µM]	nt
COc1ccc(C(=O)Nc2ccccc2C(=O)NC(Cc2ccc(O)cc2)C(=O)NNC(=O)c2ccccc2)cc1 (stereo not drawn)	-16%	2	-3%	10µM*	?	32%
Cc1c(CC(=O)N2CCCCC2)c(=O)oc2c(C)c3occ(C(C)(C)C)c3cc12	10%[46.1 µM]	?	nt	nt	-3%[46.1 µM]	nt
Cc1ccc(Cl)cc1NC(=O)C1CCCN(S(C)(=O)=O)C1 (stereo not drawn)	nt	7	7%	13%	nt	10µM*
CN(C)Cc1cc(C(C)(C)c2cc(CN(C)C)c(O)c(CN(C)C)c2)cc(CN(C)C)c1O	12µM*	12	8%	4.1µM*	?	nt
Cc1cccc(OCC(=O)Nc2ccccc2N2CCN(C)CC2)c1	-4%[46.1 µM]	148	-9%	5%	1%	8%
COc1ccc(CCNC(=S)N2CCN(S(=O)(=O)c3ccccc3F)CC2)cc1	?	?	-16%	13µM*	4%	?
CCOC(=O)N1CCN(C(=O)C2CCCN(S(=O)(=O)c3ccc(F)cc3)C2)CC1 (stereo not drawn)	-10%	?	18%	-9%	-5%[46.1 µM]	-18%
CCC(=O)N1CC2(CC(c3cccc(NC(=O)CC(c4ccccc4)c4ccccc4)c3)=NO2)C[C@H]1C(N)=O (stereo partly drawn)	nt	4	3%	36%	nt	0%
COc1ccccc1CCN1CCCC(CN(C)CC(C)(C)CO)C1 (stereo not drawn)	13µM*	51	13%	2%	?	12µM*
Fc1cccc(NCc2ccccc2-c2nnc(-c3ccccc3Cl)o2)c1	?	69	nt	nt	26%[46.1 µM]	nt
COC(=O)c1cccc(Cn2cc([N+](=O)[O-])cn2)c1	nt	nt	nt	-11%	nt	3.7µM*
Cc1ccc(N2C(=O)CSC23C(=O)N(CC(=O)Nc2ccc(C(C)C)cc2)c2ccccc23)cc1C (stereo not drawn)	nt	25	nt	nt	-15%[46.1 µM]	nt
CCCCCCCCCCOC(=O)Cn1c(COc2ccccc2C)[n+](C)c2ccccc21	25µM*	nt	?	?	8.9µM*	21%
CCOC(=O)c1[nH]c(C)c(C(=O)N2CCN(c3cccc(Cl)c3)CC2)c1C	3%	6	8%	10µM*	-5%	0%
CCOC(=O)c1c(C=O)c(C)n(Cc2ccc(Cl)cc2)c1C	-3%	-24	8.9µM*	1.9µM*	-5%	?
COc1ccc(CCn2nnnc2C(CC(C)C)N2CCC(C(N)=O)CC2)cc1OC (stereo not drawn)	8%	-11	8%	12%	-2%	12µM*
CCc1cccc(N2C(=O)CSC23C(=O)N(Cc2ccccc2F)c2ccccc23)c1 (stereo not drawn)	nt	-24	nt	nt	10µM*	nt
CCOc1ccc(S(=O)(=O)c2c(C(=O)c3ccc(CC)cc3)cnc3ccc(C)cc23)cc1	?	0	nt	nt	nt	nt
O=C(c1ccoc1)N1CCN(c2cc(-c3ccccc3)nc3cc(-c4ccccc4)nn23)CC1	nt	-98*	nt	nt	nt	nt
O=C(c1ccccc1Br)N(CCc1ccccc1)C(CCc1ccccc1)c1nc2ccccc2[nH]1 (stereo not drawn)	nt	-6	nt	nt	nt	nt
CCOc1ccc(C(=O)Nc2ccc3c(c2)OCCO3)cc1[N+](=O)[O-]	14%[46.1 µM]	-23	?	26%	-17%	?
Cc1ccc(-n2nc(C)c3nc(CCC(=O)Nc4cccc(F)c4)c(=O)n(C)c32)cc1	nt	-11	nt	nt	-12%[46.1 µM]	nt
O=C(NCC1CC1)Nc1cccc(Cl)c1	nt	25	1%	33%	nt	13%
N#C/C(=C(/O)c1ccc([N+](=O)[O-])o1)c1nc2ccccc2[nH]1	nt	-74*	2%	-12%	nt	25%
SMILES	Marburg entry inh	HCMV inh	HCV inh	Pf growth 48h	LASV entry inh	Pf growth 96h
Cc1ccc(/C=N/Nc2cc(C)nc(NCc3ccccc3)n2)cc1	?	-12	7.1µM*	0.59µM*	?	1µM*
COc1cccc(Cn2cccc(NC(=O)Nc3cccc(C#N)c3)c2=O)c1	nt	-62*	?	?	nt	27%
CCOC(=O)c1c[nH]c2nc(C)ccc2c1=O	nt	-11	2%	-28%	nt	31%
CC(C)(C)c1csc(NC(=O)c2ccccc2O)n1	11µM*	-94*	22µM*	-3%	?	17%
Cc1ccc(C)c(-n2cc(CNC(C)Cn3cncn3)c(-c3ccccc3)n2)c1 (stereo not drawn)	-9%[46.1 µM]	-28	-4%	13µM*	9%	?
O=c1c2cnn(-c3ccccc3)c2ncn1Cc1ccco1	3%	7	?	nt	-17%	66%
Cc1ccc(C(=O)N/C(=C\c2cn(C)c3ccccc23)C(=O)N2CCOCC2)cc1	nt	-10	23%	2%	nt	0%
COC(=O)c1ccccc1S(=O)(=O)N1CCC(NC(=O)c2ccccc2)CC1	nt	16	-1%	?	nt	-21%
Cc1ccc(S(=O)(=O)N2CCCCC2)cc1NC(=O)C1=NN(c2ccccc2)C(=O)CC1	nt	-7	-10%	?	nt	?
CC(C)(C)NC(=O)NC(=O)CN1CCN(S(=O)(=O)c2ccc3c(c2)CCCC3)CC1	?	-17	-27%	9.3µM*	?	7.4µM*
CCN1C(=O)[C@@H]2[C@H]3[C@H](O)[C@H](O)CC(=NO[C@@H]4O[C@H](COC(C)=O)[C@@H](OC(C)=O)[C@H](OC(C)=O)[C@@H]4OC(C)=O)[C@@H]3CC[C@H]2C1=O	12%[14.2 µM]	nt	nt	nt	nt	nt
CCOc1ccccc1O[C@@H](c1ccccc1)[C@@H]1CNCCO1	nt	nt	nt	?	nt	13µM*
COc1cc(NC(=O)Nc2nc(C(N)C3CCCCC3)cs2)cc(OC)c1OC (stereo not drawn)	nt	45	nt	nt	nt	nt
CCN(CC)CCCNC(=O)c1cn(CC)c2cc(N3CCN(C(=O)c4ccco4)CC3)c(F)cc2c1=O	nt	0	4%	7.4µM*	nt	?
CCOc1ccccc1NC(=O)c1sc2nc(C)cc(C)c2c1N	8%[46.1 µM]	-3	nt	nt	6%[46.1 µM]	nt
COc1ccc2c(=O)c3c(=O)n(Cc4ccco4)c(-c4ccccc4)nc3oc2c1	28%	?	?	12µM*	-19%	nt
CCCCC1Cc2[nH]c(=S)[nH]c(=O)c2C(c2cccc3ccccc23)O1 (stereo not drawn)	nt	6	nt	nt	nt	nt
CCc1cccc(CC)c1NC(=O)c1c(C)oc2ccc(O)c(CN3CCOCC3)c12	-3%[46.1 µM]	-1	nt	nt	-2%[46.1 µM]	nt
CCC(=O)Nc1nnc(S(=O)(=O)N2c3ccccc3CC2C)s1 (stereo not drawn)	nt	?	9%	21%	20%[46.1 µM]	45%
COc1ccc2sc(-c3ccc(SC)cc3)c(C#CC(C)(C)O)c2c1	nt	42	2.8µM*	0%	nt	?
O=C(Cn1c(=O)oc2cc(S(=O)(=O)NCc3ccccc3)ccc21)NCc1ccccc1Cl	nt	0	nt	nt	-24%[46.1 µM]	nt
Cc1cccnc1C1=NOC(Cc2ccccc2)C(=O)N1C (stereo not drawn)	nt	1	nt	nt	nt	nt

Screening results deposited in PubChem by National Center for Advancing Translational Sciences (NCATS).
